About 8,800 targets were measured; listed, in parts, are those with a hit and a random draw of the rest. About 0.5% of all pairs of compound and target were hits. Values without a mark were called inactive.
Tests used:
Test in all cases: log2 fold change, soluble protein after heating vs DMSO (PISA); higher = thermal stabilisation; K562 lysate, 10 uM; active = over 0.2 and 3.5 SD of the protein, either way, in both replicates (recomputed)
lapatinib = compound: CS(=O)(=O)CCNCc1ccc(-c2ccc3ncnc(Nc4ccc(OCc5cccc(F)c5)c(Cl)c4)c3c2)o1 [lapatinib]
How it was run: (§1)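 K562 pellets were dounce-homogenised in PBS pH 7.4 containing 1 mM MgCl2, and the crude extract, at 1 mg/mL protein, was exposed to 10 μM compound for 30 min. Aliquots were heated for 3 min across 48°C-58°C, pooled, brought to 0.5% NP-40 at 4°C and spun at 21,000xg for 90 min, with the supernatant taken as soluble protein. TMTpro 16plex LC-MS/MS with equalised channel sums quantified that protein. Values are log-two fold changes in thermal stability relative to solvent controls, taken from duplicates.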

pictilisib = compound: CS(=O)(=O)N1CCN(Cc2cc3nc(-c4cccc5[nH]ncc45)nc(N4CCOCC4)c3s2)CC1 [pictilisib]
How it was run: as §1

crizotinib = compound: C[C@@H](Oc1cc(-c2cnn(C3CCNCC3)c2)cnc1N)c1c(Cl)ccc(F)c1Cl [crizotinib]
How it was run: as §1

[1] = compound: C[C@H](C1=CC=C(C=C1)C(=O)NC2=C3C=CNC3=NC=C2)N
How it was run: as §1

duvelisib = compound: C[C@H](Nc1ncnc2nc[nH]c12)c1cc2cccc(Cl)c2c(=O)n1-c1ccccc1 [duvelisib]
How it was run: as §1

gandotinib = compound: Cc1cc(Nc2cc(CN3CCOCC3)c3nc(C)c(Cc4ccc(Cl)cc4F)n3n2)n[nH]1 [gandotinib]
How it was run: as §1

tozasertib = compound: Cc1cc(Nc2cc(N3CCN(C)CC3)nc(Sc3ccc(NC(=O)C4CC4)cc3)n2)n[nH]1 [tozasertib]
How it was run: as §1

doramapimod = compound: Cc1ccc(-n2nc(C(C)(C)C)cc2NC(=O)Nc2ccc(OCCN3CCOCC3)c3ccccc23)cc1 [doramapimod]
How it was run: as §1

bafetinib = compound: Cc1ccc(NC(=O)c2ccc(CN3CC[C@H](N(C)C)C3)c(C(F)(F)F)c2)cc1Nc1nccc(-c2cncnc2)n1 [bafetinib]
How it was run: as §1

[2] = compound: Cc1cccc(CC(=O)N2CCc3c2ccc(-c2cn(C)c4ncnc(N)c24)c3F)n1
How it was run: as §1

dasatinib = compound: Cc1nc(Nc2ncc(C(=O)Nc3c(C)cccc3Cl)s2)cc(N2CCN(CCO)CC2)n1 [dasatinib]
How it was run: as §1

[3] = compound: Cn1cc(-c2ccc3c(c2)CCN3C(=O)Cc2cccc(C(F)(F)F)c2)c2c(N)ncnc21
How it was run: as §1

quisinostat = compound: Cn1cc(CNCC2CCN(c3ncc(C(=O)NO)cn3)CC2)c2ccccc21 [quisinostat]
How it was run: as §1

[4] = compound: NC(=O)Nc1cc(-c2cccc(F)c2)sc1C(=O)N[C@H]1CCCNC1
How it was run: as §1

[5] = compound: NC(=O)c1cnc(N[C@@H]2CCCC[C@@H]2N)nc1Nc1cccc(-n2nccn2)c1
How it was run: as §1

[6] = compound: NC1(c2ccc(-c3nc4ccn5c(=O)[nH]nc5c4cc3-c3ccccc3)cc2)CCC1
How it was run: as §1

nilotinib = compound: Cc1cn(-c2cc(NC(=O)c3ccc(C)c(Nc4nccc(-c5cccnc5)n4)c3)cc(C(F)(F)F)c2)cn1 [nilotinib]
How it was run: as §1

[7] = compound: Cc1nc(Nc2n[nH]c3c2CN(C(=O)N[C@H](CN(C)C)c2ccccc2)C3(C)C)c2sccc2n1
How it was run: as §1

[8] = compound: Cc1ncc(-c2ccnc(Nc3ccc(S(C)(=O)=O)cc3)n2)n1C(C)C
How it was run: as §1

tipifarnib = compound: Cn1cncc1[C@@](N)(c1ccc(Cl)cc1)c1ccc2c(c1)c(-c1cccc(Cl)c1)cc(=O)n2C [tipifarnib]
How it was run: as §1

UniProt Q9UPU9, sequence (Q9UPU9 whole entry, looked up): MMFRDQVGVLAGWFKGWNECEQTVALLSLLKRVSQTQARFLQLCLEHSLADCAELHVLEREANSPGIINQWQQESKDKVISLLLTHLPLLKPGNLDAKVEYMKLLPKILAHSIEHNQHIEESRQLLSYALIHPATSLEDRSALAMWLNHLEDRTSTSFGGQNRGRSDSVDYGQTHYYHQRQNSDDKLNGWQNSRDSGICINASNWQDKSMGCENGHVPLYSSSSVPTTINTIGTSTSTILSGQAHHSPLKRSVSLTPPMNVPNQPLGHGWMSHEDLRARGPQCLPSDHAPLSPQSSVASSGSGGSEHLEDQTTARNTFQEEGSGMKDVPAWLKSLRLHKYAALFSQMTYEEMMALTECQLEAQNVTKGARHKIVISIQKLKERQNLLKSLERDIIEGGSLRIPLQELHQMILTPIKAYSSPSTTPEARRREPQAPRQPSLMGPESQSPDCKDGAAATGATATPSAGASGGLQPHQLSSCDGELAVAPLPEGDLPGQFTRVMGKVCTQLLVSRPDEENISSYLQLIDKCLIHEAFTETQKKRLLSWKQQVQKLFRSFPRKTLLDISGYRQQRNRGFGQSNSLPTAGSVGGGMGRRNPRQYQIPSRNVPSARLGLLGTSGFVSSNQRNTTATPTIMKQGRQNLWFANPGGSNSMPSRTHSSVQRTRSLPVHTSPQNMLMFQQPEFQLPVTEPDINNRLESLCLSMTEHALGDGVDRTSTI
UniProt Q6NUM9, sequence (Q6NUM9 whole entry, looked up): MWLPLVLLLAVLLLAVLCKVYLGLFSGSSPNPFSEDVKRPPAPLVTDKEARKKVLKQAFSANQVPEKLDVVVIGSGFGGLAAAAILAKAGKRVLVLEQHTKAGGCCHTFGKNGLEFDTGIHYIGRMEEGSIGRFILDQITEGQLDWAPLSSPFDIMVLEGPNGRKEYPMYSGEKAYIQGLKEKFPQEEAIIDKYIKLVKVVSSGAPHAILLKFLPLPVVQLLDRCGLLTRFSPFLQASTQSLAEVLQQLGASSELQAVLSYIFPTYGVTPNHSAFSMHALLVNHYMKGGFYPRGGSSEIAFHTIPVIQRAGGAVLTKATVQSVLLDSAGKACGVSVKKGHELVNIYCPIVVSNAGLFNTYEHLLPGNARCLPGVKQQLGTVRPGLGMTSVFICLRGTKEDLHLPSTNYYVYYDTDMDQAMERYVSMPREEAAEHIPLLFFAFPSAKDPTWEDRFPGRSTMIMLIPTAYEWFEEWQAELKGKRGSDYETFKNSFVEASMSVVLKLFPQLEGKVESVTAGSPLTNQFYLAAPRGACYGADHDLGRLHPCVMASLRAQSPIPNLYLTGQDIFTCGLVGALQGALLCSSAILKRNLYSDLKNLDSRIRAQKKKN
UniProt Q96E14, sequence (Q96E14 whole entry, looked up): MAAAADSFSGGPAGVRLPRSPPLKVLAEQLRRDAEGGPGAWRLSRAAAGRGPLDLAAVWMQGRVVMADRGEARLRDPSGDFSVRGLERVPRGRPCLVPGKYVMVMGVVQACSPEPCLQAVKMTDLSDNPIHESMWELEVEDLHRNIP
UniProt Q8IZV5, sequence (Q8IZV5 whole entry, looked up): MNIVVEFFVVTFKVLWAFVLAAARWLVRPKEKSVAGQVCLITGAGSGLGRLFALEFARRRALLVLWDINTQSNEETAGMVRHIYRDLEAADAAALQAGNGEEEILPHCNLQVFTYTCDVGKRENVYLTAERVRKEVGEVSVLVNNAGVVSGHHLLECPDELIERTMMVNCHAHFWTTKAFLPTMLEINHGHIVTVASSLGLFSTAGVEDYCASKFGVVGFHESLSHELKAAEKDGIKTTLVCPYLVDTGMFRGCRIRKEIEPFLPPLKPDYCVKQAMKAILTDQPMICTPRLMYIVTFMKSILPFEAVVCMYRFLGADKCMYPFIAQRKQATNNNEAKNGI
UniProt Q9UQR0, sequence (Q9UQR0 whole entry, looked up): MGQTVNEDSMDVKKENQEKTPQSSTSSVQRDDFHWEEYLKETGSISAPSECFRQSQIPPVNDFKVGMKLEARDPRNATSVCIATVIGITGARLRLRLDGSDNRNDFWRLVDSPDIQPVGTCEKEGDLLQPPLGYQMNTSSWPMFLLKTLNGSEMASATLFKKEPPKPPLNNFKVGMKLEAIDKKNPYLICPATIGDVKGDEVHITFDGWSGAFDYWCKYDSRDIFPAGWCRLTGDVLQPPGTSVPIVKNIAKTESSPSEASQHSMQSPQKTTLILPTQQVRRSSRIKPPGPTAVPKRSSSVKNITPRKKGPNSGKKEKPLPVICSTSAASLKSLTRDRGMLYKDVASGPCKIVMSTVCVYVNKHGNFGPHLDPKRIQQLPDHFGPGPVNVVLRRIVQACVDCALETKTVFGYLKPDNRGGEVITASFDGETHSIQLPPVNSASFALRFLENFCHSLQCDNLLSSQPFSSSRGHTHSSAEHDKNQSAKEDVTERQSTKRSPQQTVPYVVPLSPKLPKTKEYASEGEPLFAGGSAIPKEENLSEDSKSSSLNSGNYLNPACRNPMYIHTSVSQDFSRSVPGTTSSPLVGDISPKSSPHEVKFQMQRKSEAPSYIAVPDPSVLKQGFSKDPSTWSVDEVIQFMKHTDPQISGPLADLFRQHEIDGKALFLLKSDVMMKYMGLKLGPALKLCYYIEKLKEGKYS
UniProt P51812, sequence (P51812 whole entry, looked up): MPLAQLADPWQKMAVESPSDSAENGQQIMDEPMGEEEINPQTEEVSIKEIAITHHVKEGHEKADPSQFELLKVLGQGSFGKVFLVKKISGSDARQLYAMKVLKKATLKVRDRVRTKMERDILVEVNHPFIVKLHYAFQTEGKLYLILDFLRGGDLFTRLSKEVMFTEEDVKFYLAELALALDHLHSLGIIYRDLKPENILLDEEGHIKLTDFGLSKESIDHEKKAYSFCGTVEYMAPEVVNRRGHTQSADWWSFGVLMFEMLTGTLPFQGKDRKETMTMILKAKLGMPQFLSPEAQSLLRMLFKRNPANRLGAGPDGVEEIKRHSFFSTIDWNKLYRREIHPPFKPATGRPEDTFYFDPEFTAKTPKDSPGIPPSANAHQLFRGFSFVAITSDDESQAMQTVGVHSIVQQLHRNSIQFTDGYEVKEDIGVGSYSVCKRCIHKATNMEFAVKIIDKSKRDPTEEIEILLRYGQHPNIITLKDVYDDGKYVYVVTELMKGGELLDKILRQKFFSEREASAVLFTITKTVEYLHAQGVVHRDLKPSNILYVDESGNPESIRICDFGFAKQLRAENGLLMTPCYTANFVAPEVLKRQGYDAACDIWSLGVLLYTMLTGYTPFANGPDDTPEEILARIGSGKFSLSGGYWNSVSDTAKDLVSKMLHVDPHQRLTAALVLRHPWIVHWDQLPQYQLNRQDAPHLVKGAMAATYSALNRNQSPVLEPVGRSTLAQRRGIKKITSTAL
UniProt O43819, sequence (O43819 whole entry, looked up): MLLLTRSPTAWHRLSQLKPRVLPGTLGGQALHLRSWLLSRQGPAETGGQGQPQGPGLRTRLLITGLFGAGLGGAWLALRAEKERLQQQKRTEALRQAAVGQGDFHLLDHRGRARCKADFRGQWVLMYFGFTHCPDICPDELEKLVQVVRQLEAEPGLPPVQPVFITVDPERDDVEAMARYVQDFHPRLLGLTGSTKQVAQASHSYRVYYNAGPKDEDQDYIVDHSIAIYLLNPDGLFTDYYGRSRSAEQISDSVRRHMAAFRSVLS
UniProt Q16576, sequence (Q16576 whole entry, looked up): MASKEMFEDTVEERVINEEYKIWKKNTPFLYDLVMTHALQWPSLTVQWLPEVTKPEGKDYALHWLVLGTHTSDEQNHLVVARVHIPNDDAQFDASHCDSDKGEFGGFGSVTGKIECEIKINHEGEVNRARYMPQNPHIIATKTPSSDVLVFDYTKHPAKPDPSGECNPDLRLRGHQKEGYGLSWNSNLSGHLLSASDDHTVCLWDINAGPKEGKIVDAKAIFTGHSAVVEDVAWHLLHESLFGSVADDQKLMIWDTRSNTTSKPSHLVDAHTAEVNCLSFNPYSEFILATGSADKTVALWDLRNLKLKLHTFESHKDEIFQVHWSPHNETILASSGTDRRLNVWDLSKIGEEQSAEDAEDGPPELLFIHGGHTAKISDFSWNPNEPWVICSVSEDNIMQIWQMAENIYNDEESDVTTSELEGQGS
UniProt Q96K19, sequence (Q96K19 whole entry, looked up): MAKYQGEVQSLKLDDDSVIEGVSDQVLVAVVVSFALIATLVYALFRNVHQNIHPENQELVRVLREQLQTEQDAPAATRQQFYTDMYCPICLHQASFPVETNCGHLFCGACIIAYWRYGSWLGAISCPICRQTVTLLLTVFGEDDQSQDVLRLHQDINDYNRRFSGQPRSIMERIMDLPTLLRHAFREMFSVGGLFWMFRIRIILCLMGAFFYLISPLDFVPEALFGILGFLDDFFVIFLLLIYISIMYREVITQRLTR
UniProt Q9BWF3, sequence (Q9BWF3 whole entry, looked up): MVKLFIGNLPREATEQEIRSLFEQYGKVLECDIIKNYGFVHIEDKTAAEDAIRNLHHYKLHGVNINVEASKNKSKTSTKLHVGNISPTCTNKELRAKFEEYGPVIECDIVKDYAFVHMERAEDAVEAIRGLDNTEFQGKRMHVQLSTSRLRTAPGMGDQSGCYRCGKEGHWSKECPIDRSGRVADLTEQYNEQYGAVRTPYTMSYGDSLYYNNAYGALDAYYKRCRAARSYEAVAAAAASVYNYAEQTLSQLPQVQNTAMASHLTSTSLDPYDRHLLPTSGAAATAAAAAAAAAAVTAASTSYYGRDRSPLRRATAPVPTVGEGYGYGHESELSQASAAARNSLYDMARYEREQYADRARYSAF
UniProt Q8TC12, sequence (Q8TC12 whole entry, looked up): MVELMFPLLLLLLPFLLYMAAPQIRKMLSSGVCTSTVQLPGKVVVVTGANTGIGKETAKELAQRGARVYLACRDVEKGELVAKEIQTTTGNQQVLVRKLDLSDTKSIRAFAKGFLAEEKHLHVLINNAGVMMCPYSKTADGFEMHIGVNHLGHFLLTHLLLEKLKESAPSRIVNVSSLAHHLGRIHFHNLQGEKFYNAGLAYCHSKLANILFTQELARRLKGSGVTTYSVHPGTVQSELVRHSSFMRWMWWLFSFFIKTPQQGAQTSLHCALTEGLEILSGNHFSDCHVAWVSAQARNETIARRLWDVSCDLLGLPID

Target	log2 fold change (lapatinib)	log2 fold change (pictilisib)	log2 fold change (crizotinib)	log2 fold change [1]	log2 fold change (duvelisib)	log2 fold change (gandotinib)	log2 fold change (tozasertib)	log2 fold change (doramapimod)	log2 fold change (bafetinib)	log2 fold change [2]	log2 fold change (dasatinib)	log2 fold change [3]	log2 fold change (quisinostat)	log2 fold change [4]	log2 fold change [5]	log2 fold change [6]	log2 fold change (nilotinib)	log2 fold change [7]	log2 fold change [8]	log2 fold change (tipifarnib)
RETSAT (UniProt Q6NUM9)	0.056	-0.048	-0.329	-0.159	0.039	0.167	-0.024	0.006	-0.097	0.391	-0.1	-0.058	-0.485 (active)	0.152	-0.005	-0.051	–	–	–	–
RBBP7 (UniProt Q16576)	0.001	0.007	0.026	–	0.02	–	0.073	-0.036	-0.072	–	0.029	-0.006	-0.041	0.04	-0.003	0.039	-0.02	-0.002	0.007	0.014
RDH10 (UniProt Q8IZV5)	0.004	-0.035	0.062	-0.039	0.022	0.055	-0.032	-0.012	0.001	0.043	0.132	-0.022	0.05	-0.002	-0.084	0.073	-0.004	0.011	0.026	0.042
RPS6KA3 (UniProt P51812)	-0.089	0.223	-0.012	-0.037	-0.016	0.156	0.363	-0.057	-0.077	-0.083	-0.065	0.031	-0.046	0.133	0.09	0.005	-0.02	0.17	0.039	-0.023
RBSN (UniProt Q9H1K0)	-0.008	-0.024	-0.012	-0.032	0.093	0.019	0.13	-0.026	0.026	0.059	-0.106	-0.004	-0.04	0.05	0.039	0.029	-0.047	0.057	0.034	-0.036
RYR1 (UniProt P21817)	0.028	-0.048	-0.229	-0.017	-0.032	-0.027	0.04	0.112	-0.13	0.016	-0.032	-0.061	-0.392 (active)	0.046	0.029	0.003	–	–	–	–
SCML2 (UniProt Q9UQR0)	0.035	-0.027	-0.022	0.034	0.006	-0.045	0.029	0	-0.017	-0.014	-0.014	0.027	0.007	0.048	0.012	-0.022	0.042	0.004	-0.06	0.065
SCO2 (UniProt O43819)	0.118	-0.057	0.026	-0.163	0.092	0.048	-0.007	0.002	0.029	0.101	-0.05	0.106	0.007	-0.005	0.05	-0.1	0.15	-0.283	-0.337	-0.062
RPL37A (UniProt P61513)	-0.012	-0.01	-0.011	0.312 (active)	-0.088	-0.131	-0.087	-0.044	0.02	-0.2	0.095	0.032	0.139	-0.028	-0.013	-0.021	0.041	0.011	0.067	0.008
SAMD4A (UniProt Q9UPU9)	0.282	0.047	-0.041	-0.064	-0.046	-0.036	0.088	0.019	-0.215	0.101	-0.228	-0.005	-0.069	0.058	-0.023	0.012	–	–	–	–
RFC5 (UniProt P40937)	0.007	-0.058	-0.056	-0.047	0.016	-0.068	0.018	0.026	-0.039	0.018	-0.06	0.025	-0.078	0.074	0.025	-0.02	0.005	0.001	-0.005	-0.023
RNF17 (UniProt Q9BXT8)	-0.02	0.031	0.105	0.08	-0.071	0.028	0.119	0.006	-0.285	-0.257	-0.055	0.061	0.142	0.054	0.046	0.043	–	–	–	–
RBM4 (UniProt Q9BWF3)	-0.015	-0.01	0.018	0.183	-0.003	-0.097	0.075	-0.109	-0.02	-0.069	0.032	0.03	0.033	0.034	0.046	0.029	-0.086	-0.011	0.029	-0.067
SEC16A isoform 3 (UniProt O15027)	–	–	–	–	0.024	–	–	–	–	–	-0.026	-0.039	–	–	–	–	–	–	–	–
RMI2 (UniProt Q96E14)	–	–	0.005	–	0.013	–	-0.068	-0.012	–	–	-0.049	-0.044	-0.051	0.021	–	0.082	–	–	–	–
RDH11 (UniProt Q8TC12)	-0.035	–	-0.034	-0.11	-0.011	0.298 (active)	0.009	0.041	–	0.328 (active)	-0.075	-0.021	0.038	0.103	0.034	-0.011	0.034	-0.05	-0.045	-0.038
RXRA (UniProt P19793)	-0.045	–	-0.062	-0.041	0	-0.047	–	0.019	–	0.126	-0.112	-0.024	-0.028	0.027	0.024	-0.014	0.164	-0.053	0.119	0.011
ROBO2 isoform 3 (UniProt Q9HCK4)	0.02	–	-0.039	–	–	–	–	0.019	–	–	–	–	0.052	0.009	0.043	0.005	–	–	–	–
RNF170 (UniProt Q96K19)	-0.011	-0.332	–	-0.042	-0.229	-0.198	–	–	0.024	1.2 (active)	-0.008	-0.028	–	–	-0.07	0.073	-0.04	0	0.043	-0.3
